High-throughput results from PubChem.
Compounds with a hit are over-represented: about 0.88% of the library has one in this group of screens.
BLM helicase inh = inhibitors of human Bloom syndrome helicase BLM | P54132 | recombinant BLM DNA unwinding, fluorescence dequenching | Potency, µM (top dose mostly 56.1 µM), most hits filed as inhibitors | 350,000 compounds, 0.2% hits | AID 2528; note: nearly all actives have a fitted effect of over 35% in size
GCN5L2 inh = blocks human GCN5L2 histone acetyltransferase; GCN5L2 HAT assay, ThioGlo1 CoA-SH fluorescence; 390,000 compounds, 0.21% hits; Potency, µM (highest dose often 58.9 µM), hits mostly inhibitors; Q92830
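Compounds, pin-transferred from DMSO stocks, meet 20nM GCN5L2 for 15 min before the reaction begins with H3(1-25) peptide (75uM) and acetyl-CoA (70uM). Thiol-reactive ThioGlo1 reports CoA release over 20 min at room temperature.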
RECQ1 inh-1 = inhibitors of human RECQ1 DNA helicase; P46063; 240,000 compounds, 0.54% hits; RECQ1 DNA unwinding, red fluorescence kinetic read; AID 2549; Potency, µM (titrated, usually from 57.3 µM), usual class: inhibitors; note: nearly all actives have a fitted effect of over 30% in size
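50 nM RECQ1T1 preincubated 15 min with compound in Tris pH 8.0 buffer with MgCl2, DTT, Tween-20 and 2.5 ug/ml poly(dI-dC); started with 200 nM TAMRA/BHQ-2 forked duplex and 2 mM ATP. Unwinding read as fluorescence (525/598 nm), two reads 2 h apart.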
WRN helicase inh = inhibitors of human WRN helicase. WRN helicase unwinding, fluorescent forked duplex, kinetic. 360,000 compounds, 0.46% hits. Q14191. Potency, µM (top dose mostly 114 µM), actives largely listed as inhibitors; note: nearly all actives have a fitted effect of over 55% in size
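WRN at 20 nM final preincubated with compound 15 min at room temperature; reaction started with 100 nM fluorophore/quencher forked duplex oligonucleotide and 2 mM ATP final. Unwinding followed kinetically by red fluorescence (ex 525, em 598 nm).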
APE1 inh = APE1 (human) endonuclease inhibition. AID 2517. recombinant APE1, TAMRA/BHQ-2 abasic DNA cleavage fluorescence. 350,000 compounds, 0.35% hits. P27695. Potency, µM (titrated, usually from 65.8 µM), usual class: inhibitors; note: nearly all actives have a fitted effect of over 55% in size
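Substrate: short duplex with […] THF abasic site, 5'-TAMRA and 3'-BHQ-2, 50 nM final. APE1 at 0.75 nM, preincubated 15 min RT with compound. Fluorescence increase from first to third read measured activity.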
ERG Ets-DNA blk = blocks human ERG Ets domain binding to DNA | fluorescence polarization, His-ERG Ets domain / labelled DNA | P11308 | 370,000 compounds, 0.028% hits | Potency, µM (series often up to 76.9 µM), usual class: inhibitors; active = well fitted inhibition curve with a large enough effect in the polarisation, with a control signal flat; inconclusive = small, poorly fitted or top-dose-only effect, or effect the other way, or a change in a side signal; inactive = no such curve, though single readings can be large or run the other way; the % refers to the polarisation;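 note: polarization taken with two DNA probes labelled with fluorescein and Texas red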
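His-tagged ERG Ets domain (1 uM in the protein solution; 300mM KCl, 50mM Tris-HCl, 1mM EDTA, 1mM DTT, pH 7.5) received compound, then a probe mix of 5 nM fluorescein-DNA and 100nM Texas-615-DNA. Fluorescence polarization was read for both dyes.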
RECQ1 conf = confirmation of human RECQ1 helicase inhibitors; shares compounds with RECQ1 inh-1; RECQ1 helicase DNA unwinding, fluorescence; Potency, µM (highest dose often 229 µM), actives largely listed as inhibitors; 610 compounds, 28% hits; AID 2708; note: nearly all actives have a fitted effect of over 45% in size
ADP FP counter = counter-screen for RECQ1 inhibitors: ADP displacement. shares compounds with RECQ1 inh-1. ADP fluorescence polarization displacement counterscreen. Potency, µM (highest dose often 228 µM), most hits filed as inhibitors. 530 compounds, 27% hits. AID 2711; note: nearly all actives have a fitted effect of over 45% in size
RECQ1 inh-2 = blocks human RECQ1 DNA unwinding | shares compounds with RECQ1 inh-1 | recombinant RECQ1 DNA unwinding, red fluorescence | Potency, µM (titrated, usually from 119 µM), most hits filed as inhibitors | 1,100 compounds, 15% hits; note: nearly all actives have a fitted effect of over 50% in size
Hits are given with their value; - = inactive; ? = inconclusive; . = not tested or not shown; ! = a repeat was not active; [ ] = remark or other dose. Unless noted, calls come from the whole dose curve; as a rule, active = well fitted curve in the direction sought with a large enough effect; inconclusive = small, poorly fitted or top-dose-only effect, or another doubt; inactive = no such curve, though single readings can be large; an effect the other way counts as inactive or inconclusive.

SMILES	BLM helicase inh	GCN5L2 inh	RECQ1 inh-1	WRN helicase inh	APE1 inh	ERG Ets-DNA blk	RECQ1 inh-2	others
CCc1ccc(NC(=O)CSc2nc3ccsc3c(=O)n2CCCCCC(=O)O)cc1	-	-	-	-	-	-	.	RECQ1 conf=-;ADP FP counter=-
CC1OC(OC2C(OC3C(O[C@H]4CC[C@]5(C)C6C=C[C@]78OC[C@@]9(CC[C@@H](C)[C@H](C)C97)[C@H](O)C[C@@]8(C)[C@]6(C)CC[C@H]5C4(C)C)OC(C)C(O)C3O)OC(CO)C(O)C2O)C(O)C(O)C1O (some centres undefined)	-	-	-	.	-	.	.
CC(C)[C@H](NC(=O)C1CCC(CNC(=O)[C@@H]2CCCN2C(=O)OC(C)(C)C)CC1)C(=O)O (some centres undefined)	-	-	.	-	-	-	.
COc1ccc(-c2csc(NC(=O)CSc3nc(C)cs3)n2)cc1	.	.	.	-	.	-	.
COc1ccc(S(=O)(=O)N2CN(Cc3ccco3)c3nc4ccccc4nc32)cc1	-	-	35.5µM	56.2µM	-	-	?
CC(C)(C)c1ccc(-c2nnc(SCCC#N)n2C2CCCC2)cc1	-	-	14µM	-	-	-	-	RECQ1 conf=-;ADP FP counter=-
COc1cccc(NC(=S)NC2CC(C)CC(C)(C)C2)c1 (centres undefined)	.	.	.	-	.	.	.
Nc1cc2c3c(cccc3c1)C(=O)N(CCN1CCCC1)C2=O	-	-	?	-[11.6 µM]	?	-	.
CCC(=O)OCC(=O)[C@@]1(OC(=O)CC)[C@H](C)C[C@H]2[C@@H]3CCC4=CC(=O)C=C[C@]4(C)[C@@]3(F)[C@@H](O)C[C@@]21C	.	.	.	.	-	.	.
Cc1ccc(-c2nc(S(=O)(=O)c3ccc(Cl)cc3)c(N3CCCCC3)o2)cc1	-	-	.	.	.	-	.
O=C1NC(=O)/C(=C\c2ccc(O)cc2O)S1	-	-	22µM	35µM	4µM	-	13µM
Cc1c(C(=O)O)cccc1-c1ccc(C=O)o1	-	-	-	-	-	-	.
CC(NC(=O)Nc1ccc(O)cc1)(C(F)(F)F)C(F)(F)F	-	-	?	-	-	-	-
CC1(C)CC(=O)C2=C(C1)OC1=C(C(=O)CC(C)(C)C1)C2c1ccc(O)c([N+](=O)[O-])c1	-	-	-	-	-	-	.
CC(C)C[C@H](NC(=O)[C@H](Cc1c[nH]c2ccccc12)NC(=O)[C@H](CCCCN)NC(=O)CNC(=O)[C@H](CC(C)C)NC(=O)[C@H](CO)NC(=O)[C@@H](N)Cc1cnc[nH]1)C(=O)NCC(=O)N[C@@H](Cc1cnc[nH]1)C(=O)N1CCC[C@H]1C(=O)N[C@@H](CC(=O)O)C(=O)N[C@@H](CCCCN)C(=O)N[C@@H](Cc1ccccc1)C(=O)O	-	-	-	.	-	.	.
CC(C)(C)c1ccc(C(=O)NC(=S)NCC2CCCO2)cc1 (centres undefined)	-	-	-	-	-	-	.
CCOc1ccc(S(=O)(=O)NCCSCc2ccco2)cc1	-	-	-	-	-	.	.
Cc1ccc2[nH]c(O)c(N=NC(=O)c3ccc(NS(=O)(=O)c4cccs4)cc3)c2c1	-	-	-	-	-	-	.
COc1ccccc1-n1cnnc1SCC(=O)c1cc(C)n(Cc2cccs2)c1C	-	-	?	-	?	-	-
COc1ccc(Nc2ccc(OC)cc2)cc1	-	-	5.6µM	-	-	-	-	RECQ1 conf=?;ADP FP counter=20µM
COc1ccc2c(c1)CCc1c(C(=O)N(C)c3ccccc3)noc1-2	-	-	4.5µM	-	-	-	-	RECQ1 conf=-;ADP FP counter=?
Cc1ccccc1-n1c(C)cc(/C=N/Nc2ccc([N+](=O)[O-])cn2)c1C	-	-	-	-	-	-	.
Cc1ccc(Cc2c(-c3ccc(F)cc3)nc3ccc(Br)cn23)cc1	.	.	.	-	.	.	.
CCN(CC)CCOC(=O)c1cccnc1	-	-	.	.	.	.	.
CC(=O)Nc1nonc1NC(C)=O	-	-	-	-	-	-	.
O=C(COc1ccc2ccccc2c1)Nc1cccc(C(=O)Nc2ccccc2C(=O)O)c1	-	-	?	?	?	-	?
